“And” between values parts separate entries of the source, which are not always exact repeats. Equal values may be shown once. About 79,000 compounds went through this panel and 15% of them were active in at least one assay; those are over-represented in the sample as a whole. The source made the active and inactive calls. Cut-off read from the data, not from the text of the source: active = growth inhibition above about 70%; inactive = the rest.
How the values were obtained:
[1] = NCI Yeast Anticancer Drug Screen. Data for the rad50 strain (AID 155);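 note: 0% = growth of vehicle-only cultures of the same strain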; conditions: S. cerevisiae rad50 strain growth inhibition; at 50.0 µM; stronger effect = higher value
Outline: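 Inhibition values express reduced yeast growth in compound-treated cultures relative to vehicle-treated controls.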

[2] = NCI Yeast Anticancer Drug Screen. Data for the mec2-1 strain (AID 157); conditions: S. cerevisiae mec2-1 strain, at 50.0 µM, stronger effect = higher value
Outline: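 Strain: mec2-1 (DNA repair/cell cycle alteration). Compound exposure, then growth measured; inhibition expressed relative to vehicle.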

[3] = NCI Yeast Anticancer Drug Screen. Data for the sgs1 mgt1 strain (AID 161);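 note: 0% = growth of cultures given vehicle only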; conditions: S. cerevisiae sgs1 mgt1 strain, at 50.0 µM, stronger effect = higher value
Outline: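 Read-out: growth inhibition vs vehicle controls. Cells: mutant yeast strain deficient in DNA damage repair.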

[4] = NCI Yeast Anticancer Drug Screen. Data for the cln2 rad14 strain (AID 165);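 note: 0% = growth equal to vehicle treated cultures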; conditions: S. cerevisiae cln2 rad14 strain, at 50.0 µM, stronger effect = higher value
Outline: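 Compounds are applied to the cln2 rad14 yeast strain, and growth is then compared with that of vehicle-treated cultures to give inhibition.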

[5] = NCI Yeast Anticancer Drug Screen. Data for the bub3 strain (AID 167); conditions: S. cerevisiae bub3 mutant strain, at 50.0 µM, stronger effect = higher value
Outline: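 Steps: expose the mutant yeast strain to compound; grow alongside vehicle-treated cultures; measure growth; express inhibition against the vehicle cultures.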

[6] = NCI Yeast Anticancer Drug Screen. Data for the mlh1 rad18 strain (AID 175); conditions: S. cerevisiae mlh1 rad18 strain growth inhibition; at 50.0 µM; stronger effect = higher value
Outline: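 Read-out is yeast growth inhibition, calculated against vehicle-only controls. The compound was applied to a strain engineered with DNA damage repair alterations.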

Measured: growth inhibition

Cn1c(O)c(N=O)c(=O)n(C)c1=O
inactive: [1] 29.4% and 20.9% | [2] 9.85% and -9.05% | [3] -0.6% and 8.4% | [4] 7.75% and -1.1% | [5] -9.85% and -6.3% | [6] -13.7% and 13.4%

C/C(=N\N(C)C)C(CN1CCCCC1)C(c1ccccc1)c1c(O)c2ccccc2oc1=O (stereo not given)
inactive: [1] -1.35% | [2] -30.2% | [3] -6.15% | [4] 4.8% | [5] 30.1% | [6] -9%

[Cl][Cd][Cl]
inactive: [1] 54.5% | [2] 25.5% | [3] 2.6% | [4] 35.5% | [5] 13.2% | [6] 2.15%

CC(=O)N1CCCN(C)/C1=N/[N+](=O)[O-]
inactive: [1] -20.1% | [2] -14.8% | [3] -6.7% | [4] -10.9% | [5] -15.4% | [6] -13.9%

CC1N=NNN1C (stereo not given)
inactive: [1] -1.8% | [2] -9.7% | [3] -2.3% | [4] -5.9% | [5] 8.75% | [6] -8.65%

CC(C)c1cc2c(cc1O)C1(C)CCCC(C)(C)C1CC2=O (stereo not given)
inactive: [1] 27.4% | [2] 32.3% | [3] 19.9% | [4] 22.4% | [5] 27.9% | [6] 34.6%

OCCBr
inactive: [1] -2.95% | [2] -7.7% | [3] -4.65% | [4] -1.05% | [5] -0.7% | [6] -17.9%

O=C1C=CC(=O)c2c(O)cccc21
inactive: [1] 27.4% | [2] 13.2% | [3] 38% | [4] 15.4% | [5] 41.3% | [6] 29.2%

NNc1c(C(N)=O)c2c(N)ncnc2n1C1OC(CO)C(O)C1O (stereo not given)
inactive: [1] -0.6% | [2] 37.8% | [3] 4.9% | [4] 10.5% | [5] 4.55% | [6] 19.9%

COCCCCCC(=O)CP(=O)(OC)OC
inactive: [1] -7.15% | [2] -1.4% | [3] -1.2% | [4] -12.9% | [5] -6.4% | [6] 8.95%

O=[N+]([O-])CCCCl
inactive: [1] 2.05% | [2] -3.05% | [3] -3.05% | [4] -7.95% | [5] 1.85% | [6] 2.35%

N.N.N.N.N.O=C([O-])CCl.[Co+3].[O-][Cl+3]([O-])([O-])[O-]
inactive: [1] -21.4% | [2] -7.45% | [3] -33.5% | [4] -0.1% | [5] -16.6% | [6] -31.4%

Cc1ccccc1N
inactive: [1] 4.1% | [2] -14.4% | [3] -1.15% | [4] -1.7% | [5] -1.55% | [6] 4.4%

CCNC(Cc1ccccc1)c1ccco1 (stereo not given)
inactive: [1] -2.35% | [2] -12.1% | [3] -15.5% | [4] 18.8% | [5] -10.2% | [6] 12.5%

Clc1cccc2c(N3CC3)cnnc12
inactive: [1] 17.6% | [2] -1.3% | [3] -13.3% | [4] 1.4% | [5] -16.6% | [6] -2.55%

CC(C)NCC(=O)c1ccc(O)c(O)c1
inactive: [1] 4.9% and -5.1% | [2] -19.3% and 4.45% | [3] -21.8% | [4] -7.25% | [5] -26.1% | [6] 7.7% and -10.9%

CC(C)CC(NC=O)C(=O)NC(Cc1ccccc1)NC(=O)CNC(=O)C(C)NC(=O)C(N)Cc1ccc(O)cc1 (stereo not given)
inactive: [1] -17.3% | [2] -9.9% | [3] -0.9% | [4] 15.4% | [5] -5.15% | [6] -6.45%

CCC1(O)CC(O)c2c(O)c3c(c(O)c2C1C(=O)OC)C(=O)c1cccc(O)c1C3=O (stereo not given)
inactive: [1] 20.8% | [2] 39.8% | [3] 28.2% | [4] 21.8% | [5] 14.5% | [6] 36.8%

COC1=C(OC)C23CCc4ccc(OC)c(O)c4C2(CCN3)CC1=O (stereo not given)
inactive: [1] 7.5% | [2] -10.7% | [3] 25.2% | [4] 14.1% | [5] 1.6% | [6] -27.4%

CN1CCCC(OC(=O)C(c2ccccc2)C2(O)CCCC2)C1 (stereo not given)
inactive: [1] 30.6% | [2] -9.55% | [3] 27.1% | [4] -27.9% | [5] -1.85% | [6] 16.8%

C/C=C(\C)C(=O)OC1CCN2CC=C(COC(=O)C(O)(C(C)O)C(C)(C)O)C12 (stereo not given)
inactive: [1] 12.3% | [2] 2.3% | [3] 2.5% | [4] 4.85% | [5] 6.25% | [6] -0.55%

CC(=O)OC1CC2(O)C(CCC3(C)C(c4ccc(=O)oc4)CCC32O)C2(C)C1=CC(O)C1OC12 (stereo not given)
inactive: [1] 3.95% | [2] 6.85% | [3] -12.4% | [4] -1.7% | [5] -2% | [6] -13.9%

Cn1nc(-c2ccc(S(=O)(=O)F)cc2)s/c1=N/NC(=O)c1ccccc1
inactive: [1] 4% | [2] 2% | [3] 19.8% | [4] 23.4% | [5] 18.6% | [6] 3.65%

COc1cc(C(c2c(O)c3ccccc3oc2=O)c2c(O)c3ccccc3oc2=O)cc(OC)c1OC
inactive: [1] -2.1% | [2] -8.15% | [3] -10.2% | [4] 0.9% | [5] -11.7% | [6] -2.85%

CC(C)N1CC(COc2cccc3ccccc23)OP1(=O)N(CCCl)CCCl (stereo not given)
inactive: [3] 52%
active: [1] 97% | [2] 98.7% | [4] 98.3% | [5] 98.4% | [6] 98.4%

Cc1cc(NC2=NCCO2)c2c(c1C)CCCC2
inactive: [1] -10.1% | [2] -23.1% | [3] -6.9% | [4] 22.3% | [5] -7.85% | [6] -5.35%

CC(C)(C[N+](=O)[O-])C[N+](=O)[O-]
inactive: [1] -1.45% | [2] -34.1% | [3] 15.6% | [4] -19.1% | [5] -1.7% | [6] 10.9%

Cn1c(=O)c2ncnnc2n(C)c1=O
inactive: [1] 31.6% | [2] 22.9% | [3] 27.9% | [4] 0.5% | [5] 36.8% | [6] 45.1%

CC1(C)CC(OP(=O)(Cl)OC2CC(C)(C)N(O)C(C)(C)C2)CC(C)(C)N1O
inactive: [1] 1.8% | [2] -0.75% | [3] 7.85% | [4] -7.35% | [5] 1.1% | [6] -7.65%

Nc1ccccc1Nc1ccccc1C(=O)[O-].Nc1ccccc1Nc1ccccc1C(=O)[O-].[Zn+2]
inactive: [1] -19.2% | [2] -7% | [3] -15.2% | [4] 10.2% | [5] -29.4% | [6] -7.55%

CCOc1ccc(OCC)c(C(O)C(C)NC(C)C)c1 (stereo not given)
inactive: [1] -0.55% | [2] 9.1% | [3] 6% | [4] 0.1% | [5] -3.6% | [6] -10.2%

COC(=O)C1C(c2ccc(-c3ccccc3)cc2)N1C1CCCCC1 (stereo not given)
inactive: [1] 7.7% | [2] 19.8% | [3] 2.9% | [4] -2.05% | [5] -4% | [6] 1.85%

COC(=O)C1C(O)CC2(O)CC(O)CC(O)C(O)CCC(O)CC(O)CC(=O)OC(C)C(C)C(O)C(C)/C=C/C=C/C=C/C=C/C=C/C=C/C=C/C(OC3OC(C)C(O)C(N)C3O)CC1O2 (stereo not given)
inactive: [1] -6.8% | [2] 6.95% | [3] -4.9% | [4] 6.15% | [5] 1.6% | [6] -3.7%

CC(C)=C(OP1(=S)OCCN1C)C(C)(C)C(=O)N(C)C (stereo not given)
inactive: [1] -2.6% | [2] -3.65% | [3] -1.9% | [4] 12.8% | [5] 11.9% | [6] 4.45%

CC(=O)Nc1ccc(C(=O)O)cc1
inactive: [1] 5.05% | [2] -1% | [3] 0.1% | [4] 33% | [5] 0.15% | [6] 1.8%

CC(NC1=NCCO1)c1ccccc1Cl (stereo not given)
inactive: [1] -8.85% | [2] -29% | [3] 5.45% | [4] -27.9% | [5] -12.9% | [6] -48%

O=C(CN1CCCCC1)c1ccc(Br)cc1
inactive: [1] 15.7% | [2] 6.1% | [3] 9.4% | [4] -20.9% | [5] -12.4% | [6] 9.55%

C=Cc1cc(OC)c2c(c1)c(=O)oc1c2cc(OC)c2c(O)ccc(C3OC(C(C)O)C(O)C3O)c21 (stereo not given)
active: [1] 88% | [2] 91.7% | [3] 89.1% | [4] 90.2% | [5] 90% | [6] 89.3%

CCCCCCCCCC[C@@H](O)[C@@H]1CC[C@@H]([C@@H]2CC[C@@H]([C@@H](O)CCCCCCCCCC[C@H](O)CC3=CC(C)OC3=O)O2)O1 (stereo not given in full)
inactive: [1] -3.45% | [2] -0.4% | [3] 18.8% | [4] 31% | [5] -11.7% | [6] -21.9%

CCCCN1CCC2(CC1)C(=O)NC(=S)NC2=O
inactive: [1] -12.4% | [2] -2.5% | [3] -3.65% | [4] 4.65% | [5] 6.25% | [6] -22.3%

— PubChem BioAssay (NCI)
